From the supplement of paper PMC6555819

tested on: VDR:RXRa (NR concentration 270 nM, RXRa partner concentration 90 nM); test: PBM binding z-score (relative to random genomic background probes); higher = stronger binding; sequences stand for … in GC…GCGATTGACAGCGTAGAATGAAGG
Experimental: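 Protein-binding microarray (Agilent 4x180K custom design, double-stranded 60-nt probes: 5' GC cap, 34-nt variable region, 24-nt constant primer region; full probe sequence given). Purified or IVT nuclear receptor:RXRα heterodimers (3:1 NR:RXRα, mostly 270:90 nM) or homodimers were incubated for 1 h in PBS with 2% milk and no ligand, then detected with Alexa488 antibodies. Fluorescence from o1-orientation probes (~5 replicates averaged) was converted to z-scores against 500 random hg19 background probes. Variable regions are seed direct-repeat (DR0–DR5) sites, all their single-nucleotide variants and half-site ablations.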

Row | Sequence | PBM binding z-score
1 | CTATGTAGGTTAAGGGGGTCATTAAGTTTGAAAG | 7.64
2 | AATACAGGGTCACTGGGCCAGAGTAGGTACGAAT | 4.65
3 | CGTCCAAGGTCAGAGAGGTCAGTGTATGCCGAGT | 7.31
4 | CGTCCAACGTCAAGGTCAGTGAAAGAGACTCGAA | 1.18
5 | TAGCCTAGGTCATTGGGCTAGTATAGTACGCATC | 2.03
6 | AGTAGCAGGCCAAGGGTCACTCAAGATTAGTCCG | 2.94
7 | GATACAGGGTCAGCTTGAGGCCAGAGTATGGAAA | 3.33
8 | TAGCCTAGGTCATTGGACCAGTATAGTACGCATC | 2.08
9 | GGTACGAGGGCAAAGTTGATAGCATCTGTCGACG | 1.14
10 | CGAACTAGCTCACCAGGACAGTGAAGAGGTTGGA | -0.616
11 | TCGAGTAGGTTACGGGGGCATCCAGGGATGAAGA | 3.51
12 | TCGAGTAGGTAACGGGGGCATTCAGGGATGAAGA | 3.38
13 | TATACAGGATCAAAGGCCAGAGTACGAATGTCGA | 0.61
14 | CCTACTGGGCCATTGAGAGGTCATTGATCATATG | 3.81
15 | CCGAGTATGTTACGAGGGGGCATTCAGTGCGAAT | 4.06
16 | TCGAGTAGGTTACGGGGGCATTTAGGGATGAAGA | 3.96
17 | CCTACAGGGCCAAGGTCATTGATCAGTCAAAGCA | 3.39
18 | TGAATGACGTTAAAGATCAGGGAACGTGGCGTCG | -0.237
19 | AATTCAGGGTCACTAGGCCAGAGTAGGTACGAAT | 4.79
20 | AGTCAAAGTTCATCTGGGTAACGTAAGATATGCT | 4.96

Row | Sequence | PBM binding z-score
21 | CCTTACGGGTCACTGACAGCTTATAGCATTTGGA | 3.11
22 | GATAGTTGGTCAGTAAAAGGTCACACACCGGTCG | 3.94
23 | CTGAGTAGGTTACGAGGGGGCATTCAGTGCGAAT | 5.14
24 | TCGAGTAGGTTACGGGAGCATTCAGGGATGAAGA | 0.0873
25 | GGAACGAGGGCAAAGGTGATAGCATCTGTCGACG | 1.92
26 | CTAACTAGGTCAAGGTCAAAGTCGGTTTGTGCCA | 5.07
27 | TCTAGGAGGACACGAAGGTCAGAGCTTTCCAGAG | 2.25
28 | CTCGAAAGGTCGGTTGAGGTGAGTAAACGGATAA | 2.11
29 | TCGAGTAGGTTTCGGGGGCATTCAGGGATGAAGA | 2.7
30 | ATATGTAAGTTAGGGTCATTCAGAAAGTAGGGAA | 4.5
31 | CCGCGTAGGTTACGAGGGGGCATTCAGTGCGAAT | 5.31
32 | ATCTCTAGGTAACAAGGTCAGTGAAAGAGAGGAC | 2.12
33 | CAGAGTAGGTTACGAGGGGGCATTCAGTGCGAAT | 5.33
34 | CGAACCAGGTCAAAGGACAGTGAAAGGCGACGTA | 2.44
35 | CCTACTGGGCCATCAGGTGATTGATATCAACGTT | -0.317
36 | CCGAGTAGGTTACGAGGGGGCATGCAGTGCGAAT | 4.63
37 | CGAACTAGGTCAAAGGACAGTGAGAGGCGACGTA | 1.19
38 | AGTCGGAGGACAAAGGTCAGAGCTACGCCAGTGA | 3.28
39 | ACTTACGGGTCAACGACGTTATAGCACGCGTATA | 4
40 | ATATGTAGGTTAGGGTCATTCAAAAAGTAGGGAA | 4.58
